Experimental data reported in ChEMBL document CHEMBL1157539, “Thousands of chemical starting points for antimalarial lead identification” (Nature, 2010).

How the values were obtained:
Assay type in all cases: functional
[1] = test system: Plasmodium falciparum; assay: GSK_TCMDC: Inhibition of Plasmodium falciparum 3D7 in whole red blood cells, using parasite LDH activity as an index of growth. Test compounds present at 2uM
[2] = test system: Plasmodium falciparum; assay: GSK_TCMDC: Inhibition of Plasmodium falciparum Dd2 in whole red blood cells, using parasite LDH activity as an index of growth. Test compounds present at 2uM
[3] = test system: HepG2; assay: GSK_TCMDC: Percent inhibition of human HepG2 cell line. Test compounds present at 10uM.

Structure (SMILES) | Inhibition [1] | Inhibition [2] | Inhibition [3]
Cc1noc(C)c1-c1cccc(CNCc2cccc(-c3cccc(-c4nc5cc(F)ccc5[nH]4)c3)c2)c1.O=C(O)C(F)(F)F | 100% | 73% | 18%
CCN(CC)CCNc1ccnc2[nH]c3ccc([N+](=O)[O-])cc3c12 | 100% | 76% | 6%
CN1CCN(CC(=O)Nc2ccc(-c3ccc(-c4nc5ccccc5[nH]4)cc3)cc2)CC1 | 98% | 80% | 18%
C=C[C@H]1CN2CC[C@H]1C[C@@H]2[C@@H](O)c1ccnc2ccc(OC)cc12 [QUINIDINE] | 98% | 95% | 0%
CCOC(=O)c1c(C)n(-c2ccc(Cl)cc2)c2ccc(OC(=O)C=Cc3ccccc3)cc12 | 99% | 92% | 3%
CSc1ccccc1NC(=S)NC1CCN(CCCCCNC(=O)/C=C/c2ccc(Cl)c(Cl)c2)CC1 | 98% | 27% | 19%
CCCC(=O)Nc1ccc(OCCCN(Cc2ccccc2C(F)(F)F)c2ccc(C#N)c(C(F)(F)F)c2)cc1 | 89% | 79% | 0%
COc1ccc2ncc(F)c(CCN3CC(O)C(CNCc4ccc5ccccc5c4)C3)c2n1.Cl (stereo not given) | 100% | 78% | 57%
Cc1cccc2nc(-c3ccc(-c4ccc(NC(=O)NCc5ccccc5)cc4)s3)[nH]c12 | 93% | 8% | 79%
N=C(N)NC(=O)Nc1cc(Cl)c(Cl)c(Cl)c1 | 100% | 100% | 0%
CCCCN1CCN(CC(O)CNC(=O)Nc2ccc(Cl)cc2)CC1.O=C(O)C(F)(F)F (stereo not given) | 100% | 99% | 17%
CC(C)N1CCN(c2ccc(OCCCCN3CCN(c4cccc(Cl)c4Cl)CC3)c(C(F)(F)F)c2)CC1.Cl | 100% | 28% | 64%
Cc1cc(-c2cc3nc4c(c(O)n3n2)CCCC4)c(C)o1 | 94% | 82% | 4%
COc1cc2c(cc1OC)CC(NCc1ccc(-c3ccc4nc[nH]c4c3)cc1)C2.O=C(O)C(F)(F)F | 97% | 92% | 40%
Cc1nc(-c2cccc(Nc3nccc(NCC(O)c4ccccc4C)n3)c2)cs1 (stereo not given) | 92% | 14% | 38%
CCCCNC[C@@H](O)[C@H](Cc1ccccc1)NC(=O)c1cc2c3c(c1)c(CC)cn3CCS(=O)(=O)N2C.O=CO | 99% | 98% | 0%
CC(C)(C)c1ccc(CNC(=O)c2ccc(-c3nc4ccc(Cl)cc4[nH]3)cc2)cc1 | 93% | 2% | 14%
COc1ccc2nc(Nc3nc4cnccc4[nH]3)sc2c1 | 88% | 26% | 8%
O=C(NCc1cccc(F)c1)Nc1cccc(-c2cccc(-c3nc4ccccc4[nH]3)c2)c1 | 96% | 27% | 28%
COc1ccc(-c2ccc(NC(=O)c3ccc(C#N)cc3)cc2)cc1CN1CCN(C)CC1.O=C(O)C(F)(F)F | 93% | 49% | 21%

Structure (SMILES) | Inhibition [1] | Inhibition [2] | Inhibition [3]
COc1ccc2ncc(F)c([C@H](O)CN3CCC(NCc4cc5c(cn4)OCCO5)CC3)c2c1.Cl | 100% | 97% | 5%
C[C@@H](NC(=O)c1nn(-c2ccc(Cl)cc2)c(=O)c2ccccc12)C(C)(C)C | 95% | 20% | 7%
Cc1ccc(NC(=N)Nc2ncccc2OCc2c(F)cccc2Cl)cc1 | 86% | 54% | 78%
CCOC(=O)c1c(NC(NC(=O)c2ccc(C(C)(C)C)cc2)C(Cl)(Cl)Cl)sc2c1CCCC2 (stereo not given) | 98% | 94% | 1%
CC(=O)N(C)C1CCN(Cc2ccc(-c3cccc(-c4nc5cc(F)ccc5[nH]4)c3)cc2)C1.O=C(O)C(F)(F)F (stereo not given) | 100% | 79% | 28%
O=C(Nc1ccc(C(F)(F)F)cc1)c1cc(Br)cnc1NCCCn1ccnc1 | 99% | 98% | 32%
O=C(/C=C/c1ccc(Cl)c(Cl)c1)N1CCC(CCCN2CCC(c3c[nH]c4ccccc34)CC2)CC1 | 100% | 45% | 44%
CN(C)CCOc1ccc(-c2cc(-c3ccnc(N)n3)c(-c3ccc(Cl)c(O)c3)o2)cc1 | 100% | 91% | 14%
COc1cc2nc(NCC3CCN(C(=O)c4ccc(-c5ccc(C(=O)N(C)C)cc5C)cc4)CC3)nc(N)c2cc1OC | 100% | 34% | 2%
COc1cccc(Nc2nc(C)cc(Nc3cccc(C#N)c3)n2)c1 | 100% | 92% | 0%
CN(C)c1cc(NN=Cc2cc(Cl)ccc2O)nc(N(C)C)n1 | 98% | 98% | 3%
Cc1nc(-c2cccc(Nc3nccc(NCC(O)c4cccc(C(F)(F)F)c4)n3)c2)cs1 (stereo not given) | 100% | 99% | 14%
CCCCCCNc1c2ccccc2nc2ccccc12.Cl | 97% | 32% | 24%
Cc1cc(CN2CC[C@H](NC(=O)c3ccc(Cl)c(Cl)c3)C2)ccc1OCCN1CCNCC1.O=C(O)C(F)(F)F | 94% | 1% | 15%
CS(=O)(=O)c1ccc(CCNCc2ccc(-c3ccc(CN(C(=O)c4ccco4)C4CCN(Cc5ccccc5)CC4)cc3)nc2)cc1.O=C(O)C(F)(F)F | 85% | 38% | 13%
COc1ccc2[nH]c(C)cc(=NN=Cc3ccccc3F)c2c1 | 100% | 100% | 3%
COc1ccc2ncc(F)c(CCN3CC[C@@H](CNCc4nc5c(cc4C)SCC(=O)N5)C3)c2n1.Cl | 91% | 42% | 14%
Cn1c(-c2ccccc2)cc2c3c(=O)cc(C(F)(F)F)[nH]c3ccc21 | 95% | 49% | 21%
O=C(/C=C/c1ccc(CNCCN2CCOCC2)cc1)NCCc1ccccc1 | 94% | 3% | 9%
O=C(Nc1ccc(-c2cccc(-c3nc4cc(C(F)(F)F)ccc4[nH]3)c2)cc1)c1ccncc1 | 100% | 23% | 63%

Structure (SMILES) | Inhibition [1] | Inhibition [2] | Inhibition [3]
COc1ccc(-c2cnc(NCc3ccccc3)nc2)cc1CNC1CCN(C)CC1.O=C(O)C(F)(F)F | 96% | 64% | 19%
Cc1nc2ccc([N+](=O)[O-])cc2c(=O)n1OCc1ccccc1 | 98% | 0% | 2%
CCCCCCCCCN(CCC)C(=O)[C@@H]1OC(C(=O)OC(c2ccccc2)c2ccccc2)=C[C@H](NC(=O)OC(C)(C)C)[C@H]1NC(C)=O | 91% | 49% | 0%
Cc1ccccc1C1CCN(C2CCC(NC(=O)c3csc(-c4cccc(Cl)c4)n3)CC2)CC1 (stereo not given) | 85% | 42% | 33%
CO/C(=C\C=C\c1cc2cc(Cl)c(Cl)cc2[nH]1)C(=O)Nc1ccc(NCCN(C)C)nc1.Cl | 93% | 56% | 27%
CCN(CC)CCN(Cc1ccc(-c2ccc(C(F)(F)F)cc2)cc1)C(=O)Cn1c(CCc2ccc(F)c(F)c2)cc(=O)c2ccccc21.O=C(O)C(O)C(O)C(=O)O | 95% | 26% | 23%
CCCCCn1c(Sc2ccc(C#N)c([N+](=O)[O-])c2)nnc1-c1ccccc1 | 93% | 15% | 22%
O=C(c1ccc([N+](=O)[O-])o1)N1CCN(c2nc3c(F)cc(F)cc3s2)CC1 | 93% | 86% | 0%
Cc1cccc(C(=O)Nc2ccnc(N(C)CCCN(C)Cc3cccc(C#N)c3)c2)c1.O=C(O)C(F)(F)F | 92% | 12% | 1%
CCNc1cc(C(=O)N[C@@H](Cc2ccccc2)[C@H](O)CN[C@@H]2CCc3ccccc32)cc(N2CCCCS2(=O)=O)c1 | 98% | 97% | 0%
COc1ccc(C(=O)CCC(=O)N(Cc2ccc(-c3ccc(CNCc4cccnc4)cn3)cc2)C2CCN(Cc3ccccc3)CC2)cc1F.O=C(O)C(F)(F)F | 94% | 26% | 30%
O=C(C=Cc1ccc(Cl)c(Cl)c1)NCCCCCN1CCCC(CCCNC(=O)c2ccc3c(c2)OCO3)C1 (stereo not given) | 95% | 4% | 30%
CC(=O)Nc1nc(C(=O)Nc2cccc(-c3cccc(-c4nc5cc(F)ccc5[nH]4)c3)c2)cs1 | 100% | 100% | 39%
CCCCCc1cc(O)c2c(c1)OC(C)(C)C=C2C1=CCN(Cc2ccsc2)CC1 | 98% | 48% | 20%
CCn1cc(C=C2Oc3c(ccc(O)c3CN3CCCCC3C)C2=O)c2ccccc21 (stereo not given) | 94% | 80% | 0%
N#Cc1ccc(N2CCN(Cc3ccc(-c4ccc(-c5nc6ccccc6[nH]5)s4)cc3)CC2)nc1.O=C(O)C(F)(F)F | 99% | 63% | 17%
CCOc1cccc(C(=O)Nc2cccc(CN3CCCN(Cc4cccc(O)c4)CC3)c2)c1.O=C(O)C(F)(F)F | 85% | 18% | 17%
CCN(CC)CCOc1c(Cl)cc(Cl)cc1CNCCCNc1cc(=O)c2ccccc2[nH]1 | 97% | 6% | 11%
Br.CCOC(=O)c1cc(Cl)cc(Cl)c1OCCCON1C(=N)N=C(N)NC1(C)C | 93% | 97% | 70%
CN(C)c1cccc2c1nc(-c1ccco1)n2CC1CCCN1.O=C(O)C(F)(F)F (stereo not given) | 86% | 46% | 0%
